# Source: PubChem
# Most compounds without a hit are left out; they make up all but 2.7% or so of the library.
# HIV Env fusion: inhibitors of HIV-1 Env-driven cell-cell fusion, primary screen, HeLa-JRFL effector, CEM21 target cells, luciferase. inhibition, % at 12.3 µM. 360,000 compounds, 1.1% hits. AID 651610, 2012;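 active = mean replicate inhibition score of at least 50 and every replicate individually at or above 50; inconclusive = only one of the two criteria met; inactive = mean below 50 and not all replicates reaching 50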;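 also: 0% = plate neutral controls and 100% = maraviroc near 300 nM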
# F508del corr: F508del CFTR correction, initial screen, CFBE line, single point | CFBE cells, YFP halide quenching; stimulated with forskolin plus potentiator P3; % fluorescence drop versus neutral controls | activity (quench increase), % at 7.58 µM | 350,000 compounds, 0.36% hits | AID 720511, 2013;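 active = mean added fluorescence quench of at least 8% versus neutral control, with both replicates also reaching 8%; inconclusive = only one of the mean or replicate conditions met; inactive = mean below 8% and not both replicates reaching 8%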;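 also: cells transiently co-express mutant CFTR-F508del with the halide-sensitive YFP; corrector assay measuring rescue of mutant channel to the surface after 24 h compound exposure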
# EWS-Fli block: EWS/Fli-driven NR0B1 reporter inhibitors, primary screen, A673 cells, NR0B1 luciferase, luminescence, MLPCN library; 350,000 compounds, 0.67% hits; AID 651661, 2012; viability-normalised; inhibition, % at 12.6 µM;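 active = mean inhibition of at least 50% after viability correction, with every replicate also passing that limit; inconclusive = mean reaches 50% but only one of two replicates passes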;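 also: firefly luciferase signal divided by Alamar Blue viability fluorescence both relative to DMSO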
# PGC1a acetyl inh: inhibitors of PGC1a acetylation signal, primary screen, cell-based, U2OS, AlphaScreen, inhibitor mode. AlphaScreen anti-acetyl-lysine; with virally co-expressed GCN5 acetyltransferase. inhibition, % at 15.6 µM. 350,000 compounds, 0.17% hits. AID 651687, 2012;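 active = every replicate shows inhibition of at least 40%; inconclusive = mean inhibition at least 40% but some replicate below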;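 also: 0% = neutral control wells and 100% = positive control wells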
# PAX8 inh HTS: inhibitors of PAX8-driven TPO luciferase reporter, primary screen, RMG-I cells, single concentration | inhibition, % at 12.6 µM | AID 652154, 2013 | SteadyGlo, 24 h | 360,000 compounds, 1.2% hits;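 active = mean replicate inhibition at least 60% with every replicate also reaching 60%; inconclusive = only one of the two criteria is met; inactive = mean below 60% and not all replicates reaching 60%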;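 also: luciferase light reporting Pax8 driven TPO promoter activity; plate controls were median of neutral control wells for no effect and mitoxantrone controls for full effect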
# INS-1E GSIS act: GLuc luminescence reporter in INS-1E cells, primary screen for activators of glucose-dependent secretion of insulin. 370,000 compounds, 0.61% hits. INS-1E GLuc reporter insulin secretion, 2-3 h. activation, % at 16.6 µM;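 active = lowest replicate activation of at least 40%, so every replicate reaches that level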;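 also: 0% = median of neutral control wells and 100% = median of IBMX positive control wells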
# * hit, by the source's call; ? = inconclusive; / = no result shown; [ ] = dose if it differs, or a comment.
SMILES,HIV Env fusion,F508del corr,EWS-Fli block,PGC1a acetyl inh,PAX8 inh HTS,INS-1E GSIS act
C[C@H](CO)N1C[C@H](C)[C@H](CN(C)C(=O)Nc2ccc(C(F)(F)F)cc2)Oc2ccc(NC(=O)Cn3cnnn3)cc2C1=O,/,1,-3,-3,/,-9
O=C(Nc1ccc2c(c1)oc1ccccc12)c1ccc2c(c1)OCO2,-84,/,/,/,/,/
CCN(C[C@H]1N[C@@](C)(C(=O)OC)[C@H]2C(=O)N(Cc3ccccc3)C(=O)[C@@H]12)C(=O)Nc1ccccc1,127*,-2,6,/,-15,23
Cc1csc(-c2nc3ccccc3n2C(C(=O)NC(C)(C)C)c2ccccc2)c1 (configuration not stated),57*,0,4,/,10,-28
C[C@@H]1CN([C@@H](C)CO)S(=O)(=O)c2ccc(C#Cc3ccncc3)cc2O[C@@H]1CN(C)C(=O)Nc1ccc2c(c1)OCO2,/,3,-13,-9,-21,-20
C[C@H](CO)N1C[C@H](C)[C@H](CN(C)C(=O)c2ccccc2)OCCCC[C@H](C)Oc2ccc(NC(=O)Nc3ccc4c(c3)OCO4)cc2C1=O,61*[16.7 µM],-4,6,11,12,-9
COc1ccc(NC(=O)Nc2ccc3c(c2)CC(=O)N([C@H](C)CO)C[C@@H](C)[C@H](CN(C)Cc2ccc(Oc4ccccc4)cc2)O3)cc1,60*[16.7 µM],1,-13,2,-49,2
C[C@@H]1CCCCO[C@H](CN(C)S(=O)(=O)c2cn(C)cn2)[C@@H](C)CN([C@@H](C)CO)C(=O)c2cc(NC(=O)CCCN(C)C)ccc2O1,23[16.7 µM],0,0,22,-5,30
COc1ccc(CN2CC3(CCN(C(=O)C4CC4)CC3)c3c(n(C)c4cc(OC)ccc34)[C@@H]2CO)cc1,/,-1,0,/,6,-12
CCC(C(=O)NC(C)(C)C)n1c(C(c2ccccc2)c2ccccc2)nc2ccccc21 (configuration not stated),86*,1,-10,/,4,-9
COc1ccc(S(=O)(=O)Nc2ccc3c(c2)C(=O)N([C@@H](C)CO)C[C@@H](C)[C@@H](CN(C)S(=O)(=O)c2ccc(C)cc2)OCCCC[C@H](C)O3)cc1,-24[16.7 µM],3,4,3,-1,13
CC(=O)N(C)C[C@H]1Oc2cc(C#Cc3ccncc3)ccc2S(=O)(=O)N([C@H](C)CO)C[C@H]1C,-10[16.7 µM],-2,-12,-1,/,9
O=C(NCCN1C(=O)S/C(=C\c2ccc(Cl)c([N+](=O)[O-])c2)C1=O)C1=COCCO1,-17,-3,41,4,70*,1
CCn1c(SC(C)C(=O)NCC2CCCO2)nc2ccccc21 (configuration not stated),/,15*,1,/,-1,32
CCN1CCN(c2ncnc3c2cnn3-c2ccccc2)CC1,-13,1,-87,14,-145,2
CN(C)CCOc1ccc2c(c1)C(=O)C(=Cc1ncc([N+](=O)[O-])n1C)C2,13,-1,52*,93*,99*,/
COc1ccc(CCn2c(NN)nc3c2c(=O)[nH]c(=O)n3C)cc1,-22,?,46,10,11,12
COc1ccccc1NC(=S)N(Cc1ccco1)Cc1cc2ccc(C)c(C)c2[nH]c1=O,0,/,/,6,57,-13
CC(=O)Nc1ccc(CNc2ncnc3ccc(-c4c(C)noc4C)cc23)cc1,24,-4,70*,-40,-178,-26
CN1/C(=C\C=C2/SC(=S)NC2=O)C(C)(C)c2ccccc21,32,25*,-9,/,?,18
C[C@@H]1CN([C@H](C)CO)C(=O)c2cc(NC(=O)Nc3ccc(C(F)(F)F)cc3)ccc2O[C@@H](C)CCCCO[C@H]1CN(C)Cc1ccc2c(c1)OCO2,?,1,77*,-18,108*,20
CSc1nc2c(c(=O)n1Cc1ccccc1)SC(C)C2 (configuration not stated),/,/,/,6,/,45*
CCN(C[C@H]1N[C@@](CC)(C(=O)OC)[C@H]2C(=O)N(Cc3ccccc3)C(=O)[C@@H]12)C(=O)c1ccc(F)cc1,56*,-1,2,9,5,-14
COc1ccc(C2CC(c3ccc(OC)c(OC)c3)=NN2C(=O)c2ccccc2)cc1 (configuration not stated),-4,1,7,2,32,67*
CC1CCN(C(=O)c2ccc(S(=O)(=O)N3CCCC3)cc2)CC1,-14,9.3*,2,5,5,-10
SMILES,HIV Env fusion,F508del corr,EWS-Fli block,PGC1a acetyl inh,PAX8 inh HTS,INS-1E GSIS act
Cn1c(=O)c(C(=O)NNC(=O)c2ccc(Br)cc2)c(O)c2ccccc21,18,0,17,/,64*,-1
C[C@H](CO)N1C[C@H](C)[C@@H](CN(C)C(=O)c2cccnc2)Oc2cc(-c3cccc(C#N)c3)ccc2S1(=O)=O,-8[16.7 µM],-4,0,7,/,23
C[C@@H]1CCCCO[C@@H](CN(C)Cc2ccc(C(=O)O)cc2)[C@@H](C)CN([C@@H](C)CO)C(=O)c2cc(NC(=O)Nc3ccc4c(c3)OCO4)ccc2O1,-4[16.7 µM],-1,-74,0,-21,-4
O=C(Nc1cccc2ccccc12)c1ccc(F)cc1,-19,-3,/,4,-21,8
Cc1ccc(Nc2nc(NCC3CCCO3)nc(N)c2[N+](=O)[O-])cc1 (configuration not stated),-48,/,/,/,8,81*
C[C@@H]1CCCCO[C@@H](CN(C)Cc2ccc(Cl)c(Cl)c2)[C@H](C)CN([C@@H](C)CO)C(=O)c2cc(NC(=O)Nc3ccc(F)cc3)ccc2O1,31[16.7 µM],-5,9,-35,67*,-23
CNC(=O)C[C@@H]1CC[C@H]2[C@H](COc3ccc(NC(=O)NC(C)C)cc3C(=O)N2C)O1,-17[16.7 µM],1,-5,4,-29,10
C=CC[C@H](CC(=O)N(CCO)Cc1ccccc1)C(=O)NC[C@H](OC(=O)[C@@H](CC=C)Cc1ccc(F)cc1)c1ccccc1,68*,3,-4,6,55,-7
Cc1nn(-c2ccccc2)c(N2CCCC2)c1/C=N/NC(=S)Nc1cc(C(F)(F)F)ccc1Cl,/,/,/,-5,/,-5
Cc1noc(C)c1S(=O)(=O)Nc1cccc2c1O[C@@H](CN(C)CC1CC1)[C@@H](C)CN([C@@H](C)CO)C2=O,2[16.7 µM],-4,-5,0,/,21
C[C@H]1CN([C@@H](C)CO)S(=O)(=O)c2ccc(-c3cccc(C#N)c3)cc2O[C@H]1CN(C)Cc1cccc(F)c1,74*[16.7 µM],-1,21,-23,11,-1
C[C@H]1CN([C@@H](C)CO)S(=O)(=O)c2ccc(/C=C/c3ccccc3)cc2O[C@H]1CN(C)C(=O)Nc1cc(F)ccc1F,15[16.7 µM],3,16,-13,64*,5
COc1ccc(CN(C)C[C@H]2OCCCC[C@H](C)Oc3ccc(NS(=O)(=O)c4ccccc4)cc3C(=O)N([C@H](C)CO)C[C@H]2C)cc1,-5[16.7 µM],3,8,3,36,-28
CCOC(=O)Cn1c(=O)n(Cc2ccccc2)c(=O)c2cccnc21,-12,1,4,4,18,179*
O=C(Nc1ccc(Cl)c(C(F)(F)F)c1)[C@@H]1CC=C[C@@H]2CCN(Cc3ccccc3)C(=O)[C@@H]21,64*,1,-4,/,15,6
COc1ccc2c3c([nH]c2c1)[C@H](CO)N(C(=O)c1ccc(F)cc1)CC31CN(C(=O)NC(C)C)C1,/,-2,3,1,-1,13
COC(=O)C[C@H]1CC[C@@H]2[C@H](COc3ccc(NC(=O)c4cc(C)on4)cc3C(=O)N2C)O1,/,0,1,-3,-7,0
CS(=O)(=O)c1ccc(Cl)c(NC(=O)COC(=O)c2c(Cl)cccc2Cl)c1,24,-1,2,-5,11,7
COC(=O)C1=C(C)N(Cc2cccc(C(F)(F)F)c2)C(=NCc2cccc(C(F)(F)F)c2)NC1c1ccc(Cl)cc1 (configuration not stated),?,5,30,/,56,785*
O=C1CCCC/C1=C/Nc1cccc(C(F)(F)F)c1,-5,1,-22,/,12,18
